Epigenetic reg: regulators of epigenetic silencing causing reporter derepression in mouse cells; murine LDR cells, GFP reporter derepression, 30 h; Potency, µM (top dose mostly 53.9 µM), usual class: activators; 0.2% of 280,000 active; further: nearly all actives have a fitted effect of over 60% in size
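Murine LDR cells bearing a silenced CMV-driven GFP reporter were exposed to compound for 30 h at 37 C. After PBS washes, GFP-positive cells (20-120 um objects) counted by laser-scanning microplate cytometry.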
CBFb-RUNX1 inh: blocks binding between human CBF-beta and RUNX1; Q01196+Q13951; AlphaScreen CBFb-His/RUNX1-biotin binding, biochemical; Potency, µM (series often up to 59.8 µM), usual class: inhibitors; 230,000 tested, under 10 active; AID 1477
Target sequence (Q01196 whole entry, looked up): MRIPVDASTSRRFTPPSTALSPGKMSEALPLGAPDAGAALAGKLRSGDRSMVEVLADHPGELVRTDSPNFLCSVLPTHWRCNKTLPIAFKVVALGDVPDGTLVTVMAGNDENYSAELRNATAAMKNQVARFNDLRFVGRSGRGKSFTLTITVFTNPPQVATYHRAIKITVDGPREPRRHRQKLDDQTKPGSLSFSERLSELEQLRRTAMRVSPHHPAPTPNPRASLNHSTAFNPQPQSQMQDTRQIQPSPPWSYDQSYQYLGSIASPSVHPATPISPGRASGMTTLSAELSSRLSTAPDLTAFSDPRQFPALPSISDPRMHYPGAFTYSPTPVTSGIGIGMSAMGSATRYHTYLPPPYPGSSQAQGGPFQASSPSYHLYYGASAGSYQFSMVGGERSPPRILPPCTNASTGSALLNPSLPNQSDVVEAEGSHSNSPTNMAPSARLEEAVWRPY
Target sequence (Q13951 whole entry, looked up): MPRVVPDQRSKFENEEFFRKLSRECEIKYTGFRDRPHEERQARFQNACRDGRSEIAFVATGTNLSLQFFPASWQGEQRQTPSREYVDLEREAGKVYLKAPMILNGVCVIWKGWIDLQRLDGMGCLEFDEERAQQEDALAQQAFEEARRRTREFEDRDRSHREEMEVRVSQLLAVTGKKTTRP
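Compounds were screened at multiple concentrations against a preformed CBF-beta(His)/RUNX1(biotin) complex (30 nM of each) for 15 min at room temperature, followed by 90 min with nickel and streptavidin beads and AlphaScreen reading.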
TexasRed fluor: Texas Red fluorescence interference in TRb-SRC2 counter-screen; Potency, µM (titrated, usually from 106 µM); TRb/SRC2 Texas Red total fluorescence interference; 0.29% of 280,000 active; active means well fitted curve in either direction with a large enough effect; inconclusive means small, poorly fitted or top-dose-only effect
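Human TRb ligand-binding domain at 0.6 uM with 20 nM Texas Red SRC2 peptide in Tris buffer containing 1 uM T3 and 5% DMSO, incubated with compound 5 h at ambient temperature. Total fluorescence (555/632 nm) calculated as parallel + 2 × perpendicular.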
RGS12 GoLoco inh-1: inhibitors of human Gai1-RGS12 GoLoco interaction (red fluorophore); 0.44% of 230,000 active; Gai1:RGS12 GoLoco peptide FP, rhodamine, 10 min; Potency, µM (titrated, usually from 61.6 µM), actives largely listed as inhibitors; active means well fitted inhibition curve with a large enough effect, not every such curve was filed as active; inactive means no such curve, though single readings can be large or run the other way; further: nearly all actives have a fitted effect of over 30% in size
TRb-SRC2 inh: TRbeta-SRC2 interaction inhibition; Potency, µM (doses to about 106 µM), actives largely listed as inhibitors; TRbeta-SRC2 peptide binding, fluorescence polarization; receptor liganded with 1 µM T3; AID 1469; 0.065% of 280,000 active; P10828; further: nearly all actives have a fitted effect of over 50% in size
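Fluorescence polarization of 20 nM Texas Red SRC2 peptide (20-aa NR interaction domain) bound to 0.6 uM human TRb ligand-binding domain, with 1 uM T3, after 5 hr at ambient temperature; inhibition seen as decreased polarization.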
RGS12 GoLoco inh-2: confirmation of human RGS12 GoLoco motif inhibitors; 50% of 110 active; Potency, µM (doses to about 57.1 µM), hits mostly inhibitors; Gai1/rhodamine-RGS12 GoLoco peptide fluorescence polarization; AID 2390; shares compounds with RGS12 GoLoco inh-1
C127i cell count: changes parental c127i cell counts in epigenetic modulator counter-screen; shares compounds with Epigenetic reg; mouse c127i parental cells, fluorescent cell count, 30 h; Potency, µM, usual class: activators; 20% of 60 active; AID 493065
HCC4017 tox: HCC4017 cytotoxicity of epigenetic modulator hits; shares compounds with Epigenetic reg; HCC4017 NSCLC viability, CellTiter-Glo ATP luminescence, 72 h; Potency, µM (series often up to 46.1 µM), actives largely listed as cytotoxic; 30% of 45 active; AID 493071
H358 viab: epigenetic modulators: cytotoxicity in H358 lung cancer cells; shares compounds with Epigenetic reg; AID 493074; H358 NSCLC viability, ATP luminescence, 72 h; 30% of 45 active; Potency, µM (titrated, usually from 46.1 µM), most hits filed as cytotoxic
Large screens that a line does not name were inactive (follow-up assays come after a bar, where shown). In the library only some 0.71% were active in any assay of this set; here they are far more common. Unless noted, the call rests on the fitted dose curve; in most records, active means well fitted curve in the direction sought with a large enough effect; inconclusive means small, poorly fitted or top-dose-only effect, or another doubt; inactive means no such curve, though single readings can be large; an effect the other way counts as inactive or inconclusive.

CN=C1N[C@H](c2ccccc2)N(c2ccccc2)S1	RGS12 GoLoco inh-1 5.62µM | RGS12 GoLoco inh-2 12.6µM
COc1ccc(OC)c(CCNC(=O)Cn2sc3nc(C)cc(C)c3c2=O)c1	CBFb-RUNX1 inh inconclusive, RGS12 GoLoco inh-1 11.2µM | RGS12 GoLoco inh-2 3.98µM
Cc1n(CC(O)COCc2ccccc2)c2ccccc2[n+]1C (centres undefined)	RGS12 GoLoco inh-1 8.91µM | RGS12 GoLoco inh-2 12.6µM
COC(=O)C1(C(=O)OC)C/C=C\C/C=C\c2ccccc2[C@@H]1C[N+](=O)[O-]	none
COc1ccc(NC(=O)c2cc3ccccc3o2)c(OC)c1	none (no result: CBFb-RUNX1 inh, RGS12 GoLoco inh-1)
CCn1c(SCC(=O)N(C(C)C)C(C)C)nnc1-c1cc2ccccc2cc1O	RGS12 GoLoco inh-1 3.16µM | RGS12 GoLoco inh-2 inconclusive
Cc1[nH]c2ccccc2c1C(=O)CN1CCN(C2CCCCC2)CC1	RGS12 GoLoco inh-1 1.78µM | RGS12 GoLoco inh-2 inconclusive
O=C(Nc1cccc(Nc2cc(Nc3cccc(C(F)(F)F)c3)ncn2)c1)C1CC1	none (no result: Epigenetic reg, CBFb-RUNX1 inh, TexasRed fluor, RGS12 GoLoco inh-1, TRb-SRC2 inh) | RGS12 GoLoco inh-2 inactive
Cc1cc(C)c2c(=O)n(CC(=O)Nc3ccc(Br)c(C)c3)sc2n1	none | RGS12 GoLoco inh-2 inactive
O=C(Nc1cccc(C(F)(F)F)c1)C1CCCN(c2ncccn2)C1 (centres undefined)	none
COc1cccc(N2CCN(S(=O)(=O)c3ccc(-n4cnnn4)cc3)CC2)c1	Epigenetic reg inconclusive (no result: CBFb-RUNX1 inh, RGS12 GoLoco inh-1) | C127i cell count inactive | HCC4017 tox inactive | H358 viab inactive
COc1ccc(NC(=O)CSc2nc3c(oc4ccccc43)c(=O)n2Cc2ccco2)cc1Cl	Epigenetic reg 3.5µM (no result: CBFb-RUNX1 inh, RGS12 GoLoco inh-1) | C127i cell count inactive | HCC4017 tox 11µM | H358 viab 16µM
CCCCn1c(=O)[nH]c2nc3cc(NC(C)=O)ccc3nc2c1=O	none | RGS12 GoLoco inh-2 inactive
Cc1ccc2oc(-c3cc(NC(=O)c4oc5ccccc5c4C)ccc3Cl)nc2c1	none (no result: CBFb-RUNX1 inh, RGS12 GoLoco inh-1)
CC(=O)c1cc(C)oc1C	none (no result: Epigenetic reg)
COCCNC(=S)N/N=C(\C)c1ccccc1O	Epigenetic reg 4.5µM | C127i cell count inactive | HCC4017 tox inconclusive | H358 viab inconclusive
COC(=O)CC[C@@H](C)C1CC[C@H]2[C@H]3CC[C@H]4C[C@@H]5CCC4(C)[C@@]3(O5)[C@@H](Br)[C@@H](Br)[C@@]12C (some centres undefined)	none (no result: Epigenetic reg, CBFb-RUNX1 inh, TexasRed fluor, TRb-SRC2 inh)
Cc1cc(C)c2c(=O)n(CC(=O)Nc3cccc(Cl)c3C)sc2n1	RGS12 GoLoco inh-1 3.98µM | RGS12 GoLoco inh-2 14.1µM
Cc1ccccc1NS(=O)(=O)c1nnc(NC(=O)c2ccco2)s1	Epigenetic reg inconclusive (no result: CBFb-RUNX1 inh, RGS12 GoLoco inh-1)
C=CCc1cc(/C=N\NC(=O)CSc2nnc(CCCc3ccc(OC)c(C)c3)o2)cc(OC)c1O	RGS12 GoLoco inh-1 14.1µM | RGS12 GoLoco inh-2 inconclusive
Nc1cc(N)nc(SCC(=O)Nc2ccc(Br)cc2Cl)n1	RGS12 GoLoco inh-1 6.31µM | RGS12 GoLoco inh-2 inconclusive
N=c1n(CC(=O)O)c2ccccc2n1Cc1ccccc1Cl	none (no result: RGS12 GoLoco inh-1)
O=C(CSCn1nnc2c(=O)[nH]c(Cc3ccc(F)cc3)nc21)Nc1ccccc1	none (no result: CBFb-RUNX1 inh, RGS12 GoLoco inh-1)
CNc1nc(-c2c[nH]c3ccccc23)cs1	TexasRed fluor inconclusive
CCCCOC(=O)Cn1c2ccc(OC)cc2c2nc3ccccc3nc21	Epigenetic reg inconclusive | C127i cell count inconclusive | HCC4017 tox inconclusive | H358 viab inconclusive
O=C(CSc1nnc(-c2ccccc2)n1-c1ccccc1)NCc1ccco1	none | RGS12 GoLoco inh-2 inactive
O=S(=O)(c1ccc(-n2cnnn2)cc1)N1CCN(c2cccc(Cl)c2)CC1	none (no result: CBFb-RUNX1 inh, RGS12 GoLoco inh-1)
O=C1c2cccc3c(O)ccc(c23)C(=O)N1Cc1ccco1	RGS12 GoLoco inh-1 11.2µM | RGS12 GoLoco inh-2 10µM
